Calls of active or inactive are those of the source. Unless noted, the rule behind the calls is not given here.
Legend:
[1] = compounds binding Alexa647 anti-His antibody – biochemical, small-molecule microarray, 635 nm fluorescence, artefact control for SMM control protein annotation, primary screen (AID 1128); conditions: higher = more signal;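 note: score merges feature fluorescence with signal-to-noise for each printed compound spot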
[2] = system: Human papillomavirus type 1a E7 protein (residues 1-88); test: HPV1a E7 small-molecule binders, primary screen, biochemical, small-molecule microarray, residues 1-88, 635 nm (AID 1129); conditions: small-molecule microarray binding, fluorescence 635 nm; higher = more signal
[3] = molecular target: Focal adhesion kinase 1 (Homo sapiens) (UniProt Q05397); test: PTK2 protein binding on printed compound slides – biochemical, small-molecule microarray, 635/667 nm fluorescence, BSA, DTT, primary screen (AID 1130); conditions: 635 nm fluorescence, higher = more signal;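 note: composite of spot emission at 667 nm and signal to noise over triplicate slides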
[4] = system: Fibrinogen (Alexa647-labelled); test: Alexa647-fibrinogen binding to printed small molecules – biochemical, small-molecule microarray, 635/667 nm fluorescence, artefact control for SMM control-protein annotation, profiling panel (AID 1131); conditions: fibrinogen-A647 binding fluorescence, higher = more signal;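 note: z-score merges 667 nm fluorescence with per-spot signal-to-noise over triplicate slides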
[5] = molecular target: Follistatin (Homo sapiens) (UniProt P19883); test: FST protein binding to printed compounds – biochemical, small-molecule microarray, 635/667 nm fluorescence, primary screen (AID 1132); conditions: 635 nm fluorescence, higher = more signal
[6] = molecular target: Fibroblast growth factor 2 (Homo sapiens) (UniProt P09038); test: basic fibroblast growth factor binding to printed compounds – biochemical, small-molecule microarray, 635/667 nm fluorescence, primary screen (AID 1133); conditions: FGF2, fluorescence 635/667, higher = more signal
[7] = JC-1 mitochondrial potential readout, lung cancer cells – cell-based, A549, JC-1 fluorescence, basal, 24 h, 100 nL, profiling panel (AID 1138); conditions: higher = more signal;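 note: A549 lung adenocarcinoma cells under basal conditions with no added stimulus; test concentration not given here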
[8] = system: Lefty1; test: Lefty1 protein binding to printed compounds – biochemical, small-molecule microarray, 635/667 nm fluorescence, primary screen (AID 1139); conditions: fluorescence 635/667, higher = more signal
[9] = system: wheat germ agglutinin (Triticum aestivum), Alexa647-labelled; test: Alexa647-WGA lectin binding to printed small molecules – biochemical, small-molecule microarray, 635/667 nm fluorescence, artefact control for SMM control-protein annotation, profiling panel (AID 1140); conditions: WGA-A647 binding, 635 nm fluorescence, higher = more signal;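 note: score merges 667 nm feature emission with signal to noise over triplicate slides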
[10] = molecular target: Luciferin 4-monooxygenase (Photinus pyralis) (UniProt P08659); test: inhibition of purified Photinus pyralis luciferase – biochemical, luminescence, purified enzyme, 2006 set, primary screen (AID 1141); conditions: purified firefly luciferase, SteadyGlo luminescence, 30 min; higher = more signal, called active from +8 up or from −8 down;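 note: cell-free assay with purified firefly luciferase at 100 ng per well in PBS; test concentration not given here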
[11] = system: Wnt5a (protein binding on small-molecule microarray); test: small molecules binding Wnt5a protein – biophysical, small-molecule microarray, 635/667 nm fluorescence, primary screen (AID 1142); conditions: 635 nm fluorescence, higher = more signal;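 note: fluorescence read at 667 nm with signal to noise per printed feature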
[12] = ATP-based viability of Huh7 replicon cells – cell-based, CellTiter-Glo luminescence, basal, 48 h, cytotoxicity control for HCV replication inhibitor project, primary screen (AID 1143); conditions: higher = more signal, called active from +8 up or from −8 down;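 note: Huh7 hepatoma cells carrying a hepatitis C replication reporter with no stimulus; test concentration not given here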
[13] = Pseudomonas biofilm growth suppression – PAO1 strain, BacTiter-Glo luminescence, LB-PBS, primary screen (AID 1144); conditions: P. aeruginosa PAO1 biofilm, 12 h, higher = more signal
[14] = basal CRE-LacZ reporter activity in PC12 – cell-based, unstimulated, primary screen (AID 1145); conditions: no forskolin, luminescence, 4.5 h, higher = more signal, called active from +8 up or from −8 down
[15] = forskolin-driven CRE-LacZ activity in PC12 – cell-based, CRE-LacZ reporter, forskolin-stimulated, primary screen (AID 1146); conditions: luminescence, 4.5 h, higher = more signal, called active from +8 up or from −8 down;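 note: PC12 cells with 6xCRE LacZ reporter stimulated by forskolin 10 µM; beta-galactosidase reporter signal reflecting CREB driven transcription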
[16] = molecular target: Streptavidin (Streptomyces avidinii) (UniProt P22629); test: compounds binding control protein streptavidin – biophysical, small-molecule microarray, 635/667 nm fluorescence, artefact control for SMM compound annotation, primary screen (AID 1147); conditions: higher = more signal;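 note: signal reflects streptavidin binding to arrayed compounds as a control protein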
[17] = probe aInhba binding on compound microarray – biochemical, small-molecule microarray, 635/667 nm fluorescence, primary screen (AID 1148); conditions: higher = more signal;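 note: score merges 667nm spot fluorescence with signal-to-noise for antibody binding to printed compounds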
[18] = molecular target: Torsin-1A (Homo sapiens) (UniProt O14656); test: TOR1A wild-type binding on microarray – cell lysate, small-molecule microarray, lysate, 635/667 nm, primary screen (AID 1149); conditions: COS7 hTOR1A-WT lysate, 635 nm fluorescence, higher = more signal
[19] = molecular target: Torsin-1A (Homo sapiens) (UniProt O14656); test: torsin A mutant lysate binding on microarrays – cell lysate, small-molecule microarray, COS7 lysate, 635/667 nm fluorescence, primary screen (AID 1150); conditions: COS7 hTOR1A mutant lysate, 635 nm fluorescence, higher = more signal;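 note: score pools 667 nm emission and signal to noise measuring lysate protein binding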
[20] = system: Sonic hedgehog protein (Shh); test: Sonic hedgehog microarray binding compounds – biochemical, small-molecule microarray, 635/667 nm fluorescence, primary screen (AID 1151); conditions: 635 nm fluorescence, higher = more signal;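 note: Shh protein binding to compounds spotted on small-molecule microarray slides; score combines spot fluorescence intensity with signal-to-noise across triplicate slides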

Sequence of Fibroblast growth factor 2 (Homo sapiens) (P09038 whole entry, looked up): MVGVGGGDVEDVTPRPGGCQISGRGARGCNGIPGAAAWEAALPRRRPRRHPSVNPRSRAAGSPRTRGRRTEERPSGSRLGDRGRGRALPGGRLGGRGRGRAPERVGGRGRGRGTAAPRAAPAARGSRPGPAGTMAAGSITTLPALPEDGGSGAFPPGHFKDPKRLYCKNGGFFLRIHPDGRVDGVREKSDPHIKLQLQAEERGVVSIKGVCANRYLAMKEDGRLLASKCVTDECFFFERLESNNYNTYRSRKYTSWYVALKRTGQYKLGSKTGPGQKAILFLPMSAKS
Sequence of Torsin-1A (Homo sapiens) (O14656 whole entry, looked up): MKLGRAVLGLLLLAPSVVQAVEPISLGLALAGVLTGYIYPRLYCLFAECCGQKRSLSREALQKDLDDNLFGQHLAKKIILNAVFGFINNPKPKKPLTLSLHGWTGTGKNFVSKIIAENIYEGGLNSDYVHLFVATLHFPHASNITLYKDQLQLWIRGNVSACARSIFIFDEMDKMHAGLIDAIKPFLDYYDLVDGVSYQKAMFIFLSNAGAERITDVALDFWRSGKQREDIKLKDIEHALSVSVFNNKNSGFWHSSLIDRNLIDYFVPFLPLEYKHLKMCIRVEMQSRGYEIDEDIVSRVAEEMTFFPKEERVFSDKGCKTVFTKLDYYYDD
Sequence of Streptavidin (Streptomyces avidinii) (P22629 whole entry, looked up): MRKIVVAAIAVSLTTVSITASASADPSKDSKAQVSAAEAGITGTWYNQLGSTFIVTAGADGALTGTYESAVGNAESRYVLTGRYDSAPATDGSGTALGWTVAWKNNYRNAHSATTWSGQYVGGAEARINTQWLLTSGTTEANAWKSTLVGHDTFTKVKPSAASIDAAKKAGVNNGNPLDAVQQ
Sequence of Luciferin 4-monooxygenase (Photinus pyralis) (P08659 whole entry, looked up): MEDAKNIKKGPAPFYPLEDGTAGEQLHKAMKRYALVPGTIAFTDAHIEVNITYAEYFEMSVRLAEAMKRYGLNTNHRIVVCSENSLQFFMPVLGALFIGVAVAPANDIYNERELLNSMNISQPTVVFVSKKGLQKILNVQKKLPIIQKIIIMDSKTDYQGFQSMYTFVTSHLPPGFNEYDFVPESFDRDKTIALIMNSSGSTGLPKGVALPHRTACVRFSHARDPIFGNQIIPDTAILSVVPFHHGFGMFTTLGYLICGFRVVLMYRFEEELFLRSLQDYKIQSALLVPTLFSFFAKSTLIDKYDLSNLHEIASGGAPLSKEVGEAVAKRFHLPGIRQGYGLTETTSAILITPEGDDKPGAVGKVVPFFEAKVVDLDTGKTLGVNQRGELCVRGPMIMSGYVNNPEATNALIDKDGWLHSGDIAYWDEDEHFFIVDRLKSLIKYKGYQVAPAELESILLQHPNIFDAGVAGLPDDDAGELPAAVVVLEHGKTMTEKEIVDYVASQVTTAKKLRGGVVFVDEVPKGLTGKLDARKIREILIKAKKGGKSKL
Sequence of Follistatin (Homo sapiens) (P19883 whole entry, looked up): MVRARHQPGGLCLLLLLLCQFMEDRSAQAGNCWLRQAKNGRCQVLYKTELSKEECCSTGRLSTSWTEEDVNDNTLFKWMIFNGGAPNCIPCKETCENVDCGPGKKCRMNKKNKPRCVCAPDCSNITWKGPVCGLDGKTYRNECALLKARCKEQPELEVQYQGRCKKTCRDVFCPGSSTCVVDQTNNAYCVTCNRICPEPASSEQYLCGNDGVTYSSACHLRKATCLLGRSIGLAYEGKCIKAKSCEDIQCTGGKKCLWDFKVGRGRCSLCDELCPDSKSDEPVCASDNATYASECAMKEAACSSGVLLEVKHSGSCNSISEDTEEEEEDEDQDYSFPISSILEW
Sequence of Focal adhesion kinase 1 (Homo sapiens) (Q05397 whole entry, looked up): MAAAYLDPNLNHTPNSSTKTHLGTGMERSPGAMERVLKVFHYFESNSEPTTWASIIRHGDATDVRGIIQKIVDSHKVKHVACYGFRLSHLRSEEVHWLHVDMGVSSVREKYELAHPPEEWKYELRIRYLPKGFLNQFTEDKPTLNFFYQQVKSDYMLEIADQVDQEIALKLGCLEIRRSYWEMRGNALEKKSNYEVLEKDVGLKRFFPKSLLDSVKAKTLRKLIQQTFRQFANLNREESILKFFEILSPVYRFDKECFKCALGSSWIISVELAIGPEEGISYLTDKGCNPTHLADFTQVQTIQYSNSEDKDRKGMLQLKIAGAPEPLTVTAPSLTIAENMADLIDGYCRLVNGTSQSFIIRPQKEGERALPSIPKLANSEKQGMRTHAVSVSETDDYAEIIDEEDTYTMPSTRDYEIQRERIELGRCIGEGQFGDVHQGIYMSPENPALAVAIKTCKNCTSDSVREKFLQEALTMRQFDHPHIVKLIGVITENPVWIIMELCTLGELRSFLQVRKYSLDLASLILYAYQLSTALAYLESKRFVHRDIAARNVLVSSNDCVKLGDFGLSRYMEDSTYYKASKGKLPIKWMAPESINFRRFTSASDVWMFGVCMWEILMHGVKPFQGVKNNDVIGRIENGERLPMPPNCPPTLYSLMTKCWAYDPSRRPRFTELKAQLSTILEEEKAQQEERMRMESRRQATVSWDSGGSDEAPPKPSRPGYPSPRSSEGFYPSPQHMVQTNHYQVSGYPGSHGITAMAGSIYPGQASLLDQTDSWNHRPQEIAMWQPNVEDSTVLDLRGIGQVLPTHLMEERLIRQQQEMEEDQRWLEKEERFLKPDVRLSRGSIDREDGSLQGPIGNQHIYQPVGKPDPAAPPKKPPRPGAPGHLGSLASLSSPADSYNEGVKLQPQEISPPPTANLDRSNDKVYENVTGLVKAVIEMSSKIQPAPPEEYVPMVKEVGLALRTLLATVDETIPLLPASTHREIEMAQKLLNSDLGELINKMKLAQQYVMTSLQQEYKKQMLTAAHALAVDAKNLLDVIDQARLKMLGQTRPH

CCCCC(O)C1C=CC2C(=O)N(Cc3ccccc3)C(=O)C2N1n1cnnc1 (stereo not given)
composite z-score [1]: 2.39
composite z-score [2]: 0.433
composite z-score [3]: 0.242
composite z-score [4]: 0.892
composite z-score [5]: 0.457
composite z-score [6]: -0.0025
z-score [7]: -0.721
composite z-score [8]: 0.289
composite z-score [9]: 0.652
z-score [10]: 1.48 (inactive)
composite z-score [11]: 0.0687
z-score [12]: -4.01 (inactive)
z-score [13]: -0.372 (inactive)
z-score [14]: 0.519 (inactive)
z-score [15]: -0.422 (inactive)
composite z-score [16]: 0.416
composite z-score [17]: -0.0477
composite z-score [18]: 0.0569
composite z-score [19]: -0.459
composite z-score [20]: 0.22

CC(C)(C)OC(=O)CC[C@@]1(C(=O)N2CCCCC2)N=C(c2ccc(OCCCO)cc2)O[C@@H]1c1ccccc1N=[N+]=[N-]
composite z-score [1]: 2.83
composite z-score [2]: 1.27
composite z-score [3]: 1.7
composite z-score [4]: 0.99
composite z-score [5]: 1.26
composite z-score [6]: 0.722
z-score [7]: 1.95
composite z-score [8]: 0.0141
composite z-score [9]: 1.25
z-score [10]: -11.7 (active)
composite z-score [11]: 0.258
z-score [12]: -2.66 (inactive)
z-score [13]: -0.197 (inactive)
z-score [14]: 0.227 (inactive)
z-score [15]: -1.62 (inactive)
composite z-score [16]: 2.05
composite z-score [17]: 0.401
composite z-score [18]: 0.332
composite z-score [19]: 0.827
composite z-score [20]: 0.292

C[N+](C)(C)CCCCCCNC(=O)[C@H]1C[C@H]2C(=O)N3CCC[C@H]3C(=O)N2[C@H]1c1cccc(OCCO)c1
composite z-score [1]: 1.38
composite z-score [2]: 0.874
composite z-score [3]: 0.141
composite z-score [4]: 0.242
composite z-score [5]: 1.3
composite z-score [6]: 1.35
z-score [7]: -1.05
composite z-score [8]: 1.64
composite z-score [9]: -0.0285
z-score [10]: 0.126 (inactive)
composite z-score [11]: 0.544
z-score [12]: -0.0803 (inactive)
z-score [13]: 0.236 (inactive)
z-score [14]: -0.532 (inactive)
z-score [15]: -0.583 (inactive)
composite z-score [16]: -0.278
composite z-score [17]: -0.0112
composite z-score [18]: 1.98
composite z-score [19]: 1.71
composite z-score [20]: 2.15

COCCCNC(=O)[C@@]1(Cc2ccccc2N=[N+]=[N-])N=C(c2ccc(OCCCO)cc2)O[C@H]1c1ccccc1CN=[N+]=[N-]
composite z-score [1]: 2.71
composite z-score [2]: 1.23
composite z-score [3]: 1.06
composite z-score [4]: 0.998
composite z-score [5]: 1.04
composite z-score [6]: 0.969
z-score [7]: 1.64
composite z-score [8]: -0.113
composite z-score [9]: 1.05
z-score [10]: -3.93 (inactive)
composite z-score [11]: 0.972
z-score [12]: -5.06 (inactive)
z-score [13]: -0.389 (inactive)
z-score [14]: 1.84 (inactive)
z-score [15]: -1.75 (inactive)
composite z-score [16]: 1.08
composite z-score [17]: 0.246
composite z-score [18]: 0.554
composite z-score [19]: 0.752
composite z-score [20]: -0.265

COCCOC(=O)N1C(=O)[C@@]2(c3cc(C#CCCO)ccc31)[C@H](C(=O)N1CCc3cc(OC)c(OC)cc3C1)[C@H]1C(=O)O[C@H](c3ccccc3)[C@H](c3ccccc3)N1[C@@H]2c1ccc(OCCO)cc1
composite z-score [1]: 0.768
composite z-score [2]: 1.08
composite z-score [3]: 0.148
composite z-score [4]: 0.786
composite z-score [5]: 1.27
composite z-score [6]: 1.29
z-score [7]: -0.236
composite z-score [8]: 1.11
composite z-score [9]: 0.774
z-score [10]: -2.83 (inactive)
composite z-score [11]: 0.667
z-score [12]: -2.99 (inactive)
z-score [13]: -1.11 (inactive)
z-score [14]: 0.362 (inactive)
z-score [15]: -1.27 (inactive)
composite z-score [16]: 0.675
composite z-score [17]: 0.077
composite z-score [18]: 0.284
composite z-score [19]: 0.89
composite z-score [20]: 2.13

[N-]=[N+]=NCc1ccccc1C[C@]1(C(=O)NCCN2CCOCC2)N=C(c2ccc(OCCCO)cc2)O[C@H]1c1ccccc1
composite z-score [1]: 0.478
composite z-score [2]: 1.22
composite z-score [3]: 0.378
composite z-score [4]: 1.01
composite z-score [5]: 1.39
composite z-score [6]: 0.473
z-score [7]: 1.02
composite z-score [8]: 0.649
composite z-score [9]: 0.556
z-score [10]: 0.375 (inactive)
composite z-score [11]: 0.461
z-score [12]: -4.59 (inactive)
z-score [13]: -1.63 (inactive)
z-score [14]: 1.11 (inactive)
z-score [15]: -0.838 (inactive)
composite z-score [16]: -0.0127
composite z-score [17]: 0.364
composite z-score [18]: 1.39
composite z-score [19]: 0.531
composite z-score [20]: 1.1

Cc1cc(C)c(C(O)C2C=CC3C(=O)N(c4ccccc4)C(=O)C3N2Nc2ccccc2)c(C)c1 (stereo not given)
composite z-score [1]: 2.11
composite z-score [2]: 1.22
composite z-score [3]: 0.638
composite z-score [4]: 1.03
composite z-score [5]: 0.784
composite z-score [6]: 0.0968
z-score [7]: 0.384
composite z-score [8]: 0.366
composite z-score [9]: 1.43
z-score [10]: -0.584 (inactive)
composite z-score [11]: 0.345
z-score [12]: 0.326 (inactive)
z-score [13]: -1.38 (inactive)
z-score [14]: -0.329 (inactive)
z-score [15]: 0.501 (inactive)
composite z-score [16]: 1.55
composite z-score [17]: 0.117
composite z-score [18]: 0.133
composite z-score [19]: 0.329
composite z-score [20]: 0.234

From PubChem BioAssay
